Potency and affinity values are given separately. Results filed as inconclusive are left out. Active and inactive are the calls of the source. Unless noted, how the calls were made is not given here.
Assays:
[1] = RMG-1 ovarian cancer cell viability loss – cherry-pick, dose response (AID 687029;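 active means signal drop whose fitted half-maximal concentration is at most twice the top valid dose, in every test run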;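 further: cells exposed to compound for 96 hours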)
[2] = IOSE-T80 viability loss, PAX8-independent line – cell-based, cherry-pick, selectivity assay for PAX8 inhibitor project, dose response (AID 687032;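 active means fitted half-maximal concentration for viability loss no higher than twice the top valid dose, in every repeat run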;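 further: cells exposed to compound for 96 h before reading; 0% = neutral control wells and -100% = 2 µM mitoxantrone kill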)
[3] = CMV-driven luciferase expression suppression in HEK293 – cell-based, luminescence, dry powder, counter-screen for Pax8 inhibitor project, dose response (AID 743020;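 active means signal-lowering compounds whose fitted half-maximal concentration is at or below twice the top tested dose in every run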;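 further: HEK293 cells stably expressing the CMV luciferase reporter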)
[4] = general cell-killing toxicity readout – plate reader, dry powder samples, cytotoxicity control for PAX8 inhibitor project, dose response (AID 743021)
[5] = IGROV1 cell killing – plate reader, dry powder samples, PAX8 inhibitor project, dose response (AID 743043);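 further: more negative means fewer viable cells or more cytotoxicity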
[6] = toxicity toward immortalized ovarian surface epithelium – cell-based, plate reader, dry powder samples, cytotoxicity control for PAX8 inhibitor project, dose response (AID 743045);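 further: 0% = neutral control median and -100% = positive control median; more negative values mean more cell killing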
[7] = A2780 cell killing – plate reader, dry powder samples, cytotoxicity control, dose response (AID 743046);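 further: 0% = neutral control wells and -100% = cytotoxic reference compound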
[8] = OVCAR8 cell viability loss – plate reader, dry powder samples, PAX8 project, dose response (AID 743197)
[9] = OVCAR-3 cell viability loss – plate reader, dry powder samples, PAX8 inhibitor project, dose response (AID 743044); conditions: max activity: at 35 µM, stronger effect = lower value unless noted

Measured: max activity

Cc1ccc(S(=O)(=O)Nc2ccc3c(c2)C(=O)N([C@H](C)CO)C[C@H](C)[C@@H](CN(C)S(=O)(=O)c2cccs2)OCCCC[C@H](C)O3)cc1
inactive: [1] | [2] | [3] | [4] | [5] | [6]

COc1ccc(S(=O)(=O)N2CCCCN3[C@H](CO)[C@@H](c4ccc(C#CC(C)C)cc4)[C@H]3C2)cc1
inactive: [1] | [2] | [3] | [4] | [5] | [6]

CC(=O)N1CCOc2ccc(S(=O)(=O)N3CCN(c4cccc(C(F)(F)F)c4)CC3)cc21
inactive: [1] | [2] | [3] | [4] | [5] | [6]

Cc1ccc(S(=O)(=O)Nc2ccc3c(c2)C(=O)N([C@H](C)CO)C[C@@H](C)[C@H](CN(C)C(=O)Nc2cccc4ccccc24)OCCCC[C@@H](C)O3)cc1
inactive: [1] | [2] | [3] | [4] | [5] | [6] | [7]

C[C@@H]1CCCCO[C@@H](CN(C)C(=O)NC2CCCCC2)[C@H](C)CN([C@H](C)CO)C(=O)c2cc(NS(=O)(=O)c3ccc(Cl)cc3)ccc2O1
inactive: [1] | [2] | [3] | [4] | [5] | [6]

C[C@@H]1CCCCO[C@H](CN(C)Cc2ccc(C(F)(F)F)cc2)[C@H](C)CN([C@@H](C)CO)C(=O)c2cc(NS(=O)(=O)c3ccc(Cl)cc3)ccc2O1
inactive: [1] | [2] | [3] | [4] | [5] | [6] | [7]

COc1ccc(S(=O)(=O)Nc2ccc3c(c2)C(=O)N([C@@H](C)CO)C[C@H](C)[C@@H](CN(C)Cc2ccc(C(F)(F)F)cc2)OCCCC[C@@H](C)O3)cc1
inactive: [1] | [2] | [3] | [4] | [5] | [6]

C[C@H](CO)N1C[C@H](C)[C@H](CN(C)Cc2ccc(C(F)(F)F)cc2)OCCCC[C@H](C)Oc2ccc(NS(=O)(=O)c3ccc(F)cc3)cc2C1=O
inactive: [1] | [2] | [3] | [4] | [5] | [6] | [7]

COc1ccccc1C(=O)Nc1ccc2c(c1)C(=O)N(C)[C@@H]1CC[C@@H](CC(=O)NCc3ccc(Cl)c(Cl)c3)O[C@H]1CO2
inactive: [1] | [2] | [3] | [4] | [5] | [6] | [7]

C[C@@H]1CCCCO[C@@H](CN(C)C(=O)Nc2ccc(C(F)(F)F)cc2)[C@H](C)CN([C@H](C)CO)C(=O)c2cc(NS(=O)(=O)c3ccc(F)cc3)ccc2O1
inactive: [1] | [2] | [3] | [4] | [5] | [6] | [7]

C[C@@H](O)C#Cc1ccc2c(c1)O[C@H](CN(C)Cc1ccc(-c3ccccc3)cc1)[C@@H](C)CN([C@@H](C)CO)S2(=O)=O
inactive: [1] | [2] | [3] | [4] | [5] | [6] | [7]

C[C@@H]1CN([C@H](C)CO)C(=O)c2cccc(NC(=O)Nc3cccc4ccccc34)c2O[C@@H]1CN(C)S(=O)(=O)c1ccc(Cl)cc1
inactive: [1] | [2] | [3] | [4] | [5] | [6] | [7]

C[C@H](NC(=O)C[C@@H]1C[C@@H]2c3cc(NC(=O)Nc4ccc(C(F)(F)F)cc4)ccc3O[C@@H]2[C@@H](CO)O1)c1ccccc1
inactive: [1] | [2] | [3] | [4] | [5] | [6]

C[C@@H]1CN([C@H](C)CO)C(=O)c2cc(NC(=O)Nc3ccc(F)cc3)ccc2O[C@@H](C)CCCCO[C@H]1CN(C)C(=O)Nc1ccc(C(F)(F)F)cc1
inactive: [1] | [2] | [3] | [4] | [5] | [6] | [7]

C[C@@H]1CN([C@H](C)CO)S(=O)(=O)c2ccc(C#Cc3cccc(F)c3)cc2O[C@@H]1CN(C)C(=O)NC1CCCCC1
inactive: [1] | [2] | [3] | [4] | [5] | [6]

C[C@H]1CN([C@@H](C)CO)S(=O)(=O)c2ccc(C#Cc3ccccc3F)cc2O[C@@H]1CN(C)CC1CCOCC1
inactive: [1] | [2] | [3] | [4] | [5] | [6]

CC(C)NC(=O)N1Cc2cc(C(=O)NCC(F)(F)F)nc(-c3cccc(-c4cc5ccccc5o4)c3)c2[C@H]1CCO
inactive: [1] | [2] | [3] | [4] | [5] | [6]

Cc1cccc(S(=O)(=O)N2C[C@@H](O)COC[C@@H]3O[C@@H](CC(=O)Nc4ccc(-c5ccccc5)cc4)CC[C@H]32)c1
inactive: [1] | [2] | [3] | [4] | [5] | [6]

C[C@H](CO)N1C[C@H](C)[C@H](CN(C)Cc2ccc(C(F)(F)F)cc2)OCCCC[C@H](C)Oc2ccc(NC(=O)Nc3ccccc3)cc2C1=O
inactive: [1] | [2] | [3] | [4] | [5] | [6]

COCC(=O)N1CCCCN2[C@H](C1)[C@@H](c1ccc(-c3ccc(C)cc3)cc1)[C@@H]2CO
inactive: [1] | [2] | [3] | [4] | [5] | [6] | [7] | [8]

C[C@@H]1CN([C@H](C)CO)C(=O)c2cc(NS(=O)(=O)c3cccs3)ccc2O[C@@H](C)CCCCO[C@H]1CN(C)Cc1ccc(Cl)c(Cl)c1
inactive: [1] | [2] | [3] | [4] | [5] | [6] | [7] | [8]

CS(=O)(=O)N1CC(=O)N2[C@H](CO)[C@H](c3ccc(C#CCC4CCCC4)cc3)[C@H]2C1
inactive: [1] | [2] | [3] | [4] | [5] | [6] | [8]

COc1ccccc1-c1ccc2c(c1)[C@@H]1[C@@H](CCN1S(=O)(=O)c1ccccc1F)[C@H](CO)N2
inactive: [1] | [2] | [3] | [4] | [5] | [6] | [7] | [8]

C[C@H]1CN([C@@H](C)CO)C(=O)c2c(c3ccccc3n2C)-c2ccccc2CO[C@@H]1CN(C)S(=O)(=O)c1ccsc1
inactive: [1] | [2] | [3] | [4] | [5] | [6] | [8]

C[C@@H]1CN([C@H](C)CO)C(=O)c2cc(NC(=O)Nc3ccc(F)cc3)ccc2O[C@@H](C)CCCCO[C@H]1CN(C)C(=O)NC1CCCCC1
inactive: [1] | [2] | [3] | [4] | [5] | [6] | [7] | [8]

COc1ccc(CN(C)C[C@@H]2OCCCC[C@H](C)Oc3ccc(NC(=O)Nc4ccc(C(F)(F)F)cc4)cc3C(=O)N([C@H](C)CO)C[C@@H]2C)cc1
inactive: [1] | [2] | [3] | [4] | [5] | [6] | [7] | [8]

COc1ccc(-c2ccc3c(c2)[C@H]2[C@H](CCN2S(=O)(=O)c2ccc(OC)cc2)[C@@H](CO)N3C)cc1
inactive: [1] | [2] | [3] | [4] | [5] | [7]

O=C(C[C@@H]1CC[C@@H]2[C@H](COC[C@@H](O)CN2S(=O)(=O)c2cccc(Cl)c2)O1)Nc1ccc(-c2ccccc2)cc1
inactive: [1] | [2] | [3] | [4] | [5] | [6] | [7] | [8]

C[C@@H]1CN([C@@H](C)CO)C(=O)c2cc(NS(=O)(=O)c3cccs3)ccc2O[C@@H](C)CCCCO[C@H]1CN(C)Cc1ccc(C(F)(F)F)cc1
inactive: [1] | [2] | [3] | [4] | [5] | [6] | [7] | [8]

CC(C)NC(=O)N(C)C[C@H]1OCCCC[C@H](C)Oc2ccc(NC(=O)Nc3ccc(C(F)(F)F)cc3)cc2C(=O)N([C@H](C)CO)C[C@@H]1C
inactive: [1] | [2] | [3] | [4] | [5] | [6] | [7] | [8]

COc1ccc(C#Cc2ccc([C@@H]3[C@H](CO)N4CCCCN(C(=O)Nc5ccc(F)cc5)C[C@@H]34)cc2)cc1
inactive: [1] | [2] | [3] | [4] | [9] -123% [at 30 µM, stronger effect = lower value] | [6]

— PubChem BioAssay
